Values joined by “and” are separate entries in the source; they are usually repeats but may differ in a detail not shown here. Equal values may be shown once. The whole screen tested about 1,300 compounds, of which about 980 (75%) were called active. Another 4% or so got no clear call; they are omitted. Some of the results follow.

For the assay, the target named is Sulfhydryl oxidase 1 (Homo sapiens) (UniProt O00391). The experiment in a line: inhibition of human sulfhydryl oxidase QSOX1 – biochemical, HyperBlu H2O2 luminescence, HTS, primary screen (AID 1347420). Further: values above 100% were filed as inconclusive. The settings on record: recombinant QSOX1, HyperBlu H2O2 luminescence, at 12.5 µM, hits give high values; active = any value above zero unless noted.
Sequence of Sulfhydryl oxidase 1 (Homo sapiens) (O00391 whole entry, looked up): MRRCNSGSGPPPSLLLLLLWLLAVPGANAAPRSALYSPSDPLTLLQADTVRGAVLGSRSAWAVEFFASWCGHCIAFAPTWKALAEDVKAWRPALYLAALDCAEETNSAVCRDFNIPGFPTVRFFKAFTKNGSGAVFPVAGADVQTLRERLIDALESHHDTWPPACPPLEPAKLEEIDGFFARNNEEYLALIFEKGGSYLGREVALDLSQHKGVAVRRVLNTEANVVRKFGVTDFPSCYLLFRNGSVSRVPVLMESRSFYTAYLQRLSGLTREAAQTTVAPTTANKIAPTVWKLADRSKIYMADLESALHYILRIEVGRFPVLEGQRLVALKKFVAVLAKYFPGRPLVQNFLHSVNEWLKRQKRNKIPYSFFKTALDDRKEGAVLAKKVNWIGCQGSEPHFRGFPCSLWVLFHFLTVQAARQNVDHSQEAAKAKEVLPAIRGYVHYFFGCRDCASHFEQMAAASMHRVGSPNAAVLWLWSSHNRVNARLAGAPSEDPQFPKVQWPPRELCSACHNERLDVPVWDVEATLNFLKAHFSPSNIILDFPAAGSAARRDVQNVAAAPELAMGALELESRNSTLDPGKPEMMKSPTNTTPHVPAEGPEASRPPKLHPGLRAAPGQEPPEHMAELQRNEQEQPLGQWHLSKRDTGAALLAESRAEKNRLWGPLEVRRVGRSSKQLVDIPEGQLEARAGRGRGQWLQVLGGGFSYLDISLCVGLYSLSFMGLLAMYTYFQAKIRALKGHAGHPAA
As usually defined, the inhibition is the relative decrease from the control value, in per cent. Consider `CCCN(CCC)[C@@H]1CCc2ccc(O)cc2C1`, for which the inhibition is 10.7% (active).

On to `NC1CCc2cc(O)c(O)cc2C1` (centres undefined), for which the inhibition was 60.4% (active). The figure for `C[C@H](N)Cc1cccc(C(F)(F)F)c1` is 4.9% [setting not given] (active); for `Clc1cc(I)cc(Cl)c1NC1=NCCN1` it is 3.8% (active); for `CCOC(=O)c1ncn2c1[C@@H]1CCCN1C(=O)c1cc(OC)ccc1-2` it is 13.3% (active). For `c1ccc(C2(c3ccccc3)CC2C2=NCCN2)cc1` (centres undefined) the value was 6.4% (active). For `CC(Cc1ccc(O)cc1)NCC(O)c1cc(O)cc(O)c1` (centres undefined) the value was 15% [setting not given] (active); for `COC(=O)[C@@H](N)CCCN=C(N)N[N+](=O)[O-]`, -8.2% (inactive); for `NNC(=O)c1ccc(O)cc1`, 3.3% (active). In the case of `CO[C@H]1CC=C2CCN3CCC4=C(CC(=O)OC4)[C@]23C1`, the inhibition is 0.7% (active). `Cn1cnc(CCN)c1`: the inhibition is 10.9% (active). For `Cc1cccc(C)c1NC(=O)CN1CCCC1=O` the value was 13.4% [setting not given] (active). Regarding `C[Se]C[C@H](N)C(=O)O`, the inhibition is -0.1% (inactive). On to `NC(N)=Nc1ccc2[nH]c3c(c2c1)C[C@@]1(O)[C@H]2Cc4ccc(O)c5c4[C@@]1(CCN2CC1CC1)[C@H]3O5`, for which the inhibition was 18.5% [setting not given] (active). `CNCC(O)c1ccc(O)cc1` (centres undefined): the inhibition was 11.4% [setting not given] (active). The figure for `CN[C@@H]1C[C@@H](c2ccc(Cl)c(Cl)c2)c2ccccc21` is 3.8% (active); for `Cc1c(C(=O)c2cccc3ccccc23)c2cccc3c2n1[C@H](CN1CCOCC1)CO3` it is -2.1% [setting not given] (inactive); for `CCCN(CCC)CCc1c[nH]c2ccc(C(N)=O)cc12` it is -6.2% [setting not given] (inactive). For `O=c1[nH]c2ccccc2n1C1CCN(CCCC(c2ccc(F)cc2)c2ccc(F)cc2)CC1` the value was -0.3% [setting not given] (inactive).

For the compound `c1ccc2sc(C3(N4CCCCC4)CCCCC3)cc2c1`, the inhibition was -3% (inactive).

Take `Cc1ccc(S(=O)(=O)N[C@@H](CCCCN)C(=O)CCl)cc1`: the inhibition is 11.5% (active).

Regarding `COC(=O)C1=CCCN(C)C1`, the inhibition was 0.6% [setting not given] (active). The figure for `CCCCc1ccc(C(=O)O)nc1` is 5.9% (active); for `CC(=O)NCCc1c[nH]c2ccccc12` it is 35.3% [setting not given] (active); for `CCCN(CCC)C1CCc2ccc(O)cc2C1` (centres undefined) it is 28.1% (active). Regarding `COc1ccc(C(=O)N2CCCC2=O)cc1`, the inhibition was 20.3% [setting not given] (active).

Consider `CN1C2CCC1CC(OC(=O)c1cc(Cl)cc(Cl)c1)C2` (centres undefined), for which the inhibition is 5.4% (active). The figure for `COc1ccc(C(CN(C)C)C2(O)CCCCC2)cc1` (centres undefined) is 7.4% (active); for `NN=C(N)N` it is 17.9% (active) and 6.7% (active); for `Cc1ncsc1CCCl` it is 12.9% (active). For `O=C(O)Cc1cnc[nH]1` the value was 5.5% (active). The figure for `NCC(CP(=O)(O)O)c1ccc(Cl)cc1` (centres undefined) is -10.6% (inactive); for `CCCN(CCC)CCc1ccc(O)c(O)c1` it is 56.8% (active); for `NCCCP(=O)(O)O` it is -9.2% (inactive).

Turning to `O=C(O)CC[N+](=O)[O-]`, the inhibition was 12% [setting not given] (active). For `CN(N=O)c1ccc(O)c(O)c1` the value was 9% (active); for `Fc1ccc(C(OCCN2CCN(CCCc3ccccc3)CC2)c2ccc(F)cc2)cc1`, 14.6% (active). The figure for `C=CCN1CC[C@]23c4c5ccc(O)c4O[C@@H]2/C(=N/N=C2\CC[C@@]4(O)C6Cc7ccc(O)c8c7[C@@]4(CCN6CC=C)[C@@H]2O8)CC[C@@]3(O)C1C5` is 29.2% (active); for `CN1CCc2cccc(Cl)c2CC1` it is 1.7% (active); for `O=C(O)c1cc[c]([Hg][Cl])cc1` it is 1% (active). For `CCCC(C)(COC(N)=O)COC(=O)NC(C)C` (centres undefined) the value was -3.5% [setting not given] (inactive).

Take `N[C@@]1(C(=O)O)CC[C@@H](C(=O)O)C1`: the inhibition is 12.2% (active). As for `CCS(=O)(=O)Nc1cccc(C(=C2CCCCC2)c2cnc[nH]2)c1`, the inhibition is 14.3% (active).

Take `NCC(CC(=O)O)c1ccc(Cl)cc1` (centres undefined): the inhibition is 0% [setting not given] (inactive). The figure for `C/C=C(/C)C(=O)O[C@H]1C(C)=C2[C@H]([C@@H]1OC(=O)CCCCCCC)[C@@](C)(OC(C)=O)C[C@H](OC(=O)CCC)[C@@]1(O)[C@H]2OC(=O)[C@@]1(C)O` is -2.4% (inactive). On to `CC(N)[C@H](O)c1ccc(O)c(O)c1` (some centres undefined), for which the inhibition is 57.3% [setting not given] (active). In the case of `N[C@@H](CCl)C(=O)O`, the inhibition was 8.8% (active). As for `C=CCN(C1=NCCN1)c1c(Cl)cccc1Cl`, the inhibition is 9.6% (active).

`NC1CC1c1ccccc1` (centres undefined): the inhibition is 14.9% (active). On to `CS(=N)(=O)CC[C@H](N)C(=O)O` (some centres undefined), for which the inhibition is -10.8% (inactive). The figure for `CCN(CCCl)Cc1ccccc1Br` is 18% (active); for `Oc1ccc2c3c1O[C@H]1c4oc5ccccc5c4C[C@@]4(O)C(C2)N(CC2CC2)CCC314` (some centres undefined) it is 18.4% [setting not given] (active); for `NC(=O)CN1CCCC1=O` it is 1% [setting not given] (active). The figure for `CC(C)=CCOc1c2occc2cc2ccc(=O)oc12` is 31.6% [setting not given] (active); for `COc1ccc2[nH]cc(CCN)c2c1` it is -0.1% [setting not given] (inactive).

As for `NCC1(CC(=O)O)CCCCC1`, the inhibition was 4.2% [setting not given] (active). The figure for `Cc1nccc2c1[nH]c1ccccc12` is 8.6% [setting not given] (active). For `NCCc1c[nH]c2ccccc12` the value was 1.9% [setting not given] (active); for `O=C(Cc1ccc(Cl)c(Cl)c1)N1CCCCC1CN1CCCC1` (centres undefined), 2.1% (active); for `CC(C)c1cccc(C(C)C)c1O`, 16.7% (active).

For `CCNC(=O)[C@H]1O[C@@H](n2cnc3c(N)ncnc32)C(O)[C@H]1O` (some centres undefined), the inhibition was 1.2% (active). The figure for `NCC(O)c1cc(O)c(O)cc1F` (centres undefined) is 72.8% (active); for `COc1ccc2c(c1O)-c1cccc3c1[C@@H](C2)N(C)CC3` it is 39% (active); for `CC(=O)c1c(O)c(C)c(O)c(Cc2c(O)c3c(c(C(=O)/C=C/c4ccccc4)c2O)OC(C)(C)C=C3)c1O` it is 59.1% (active). The figure for `CCCN(CCC)C1CCc2cccc(O)c2C1` (centres undefined) is 5.5% (active). For `NCCc1c[nH]c2ccc(C(N)=O)cc12` the value was 26.8% (active); for `CCCN1CCC[C@@H](c2cccc(O)c2)C1`, 25.8% (active); for `O=C1CC[C@@]2(O)C3Cc4ccc(O)c5c4C2(CCN3CC2CC2)[C@H]1O5` (some centres undefined), 16.8% [setting not given] (active). For the compound `NC(=NCCC[C@H](N)C(=O)O)N[N+](=O)[O-]`, the inhibition is 7.4% (active). For `CNCCc1ccc(O)c(O)c1` the value was 50.2% (active). The figure for `O=C(O)[C@@H]1CCN1` is 18.9% (active).

Turning to `CCC1(c2ccc(N)cc2)CCC(=O)NC1=O` (centres undefined), the inhibition is 27.6% [setting not given] (active). For `C[C@H](Cc1ccc2c(c1)OC(C(=O)O)(C(=O)O)O2)NC[C@H](O)c1cccc(Cl)c1` the value was 13.4% (active); for `COC(=O)N1CCN(C(=O)Cc2ccc(Cl)c(Cl)c2)C(CN2CCCC2)C1` (centres undefined), 13.5% (active).

On to `NC(CCCCCP(=O)(O)O)C(=O)O` (centres undefined), for which the inhibition is -4.7% (inactive). Regarding `CCCN(CCC)C1Cc2cc(OC)c(OC)cc2C1`, the inhibition was 3.2% (active). The figure for `CN(C(=O)Cc1ccc(Cl)c(Cl)c1)C(CN1CCCC1)c1cccc(OCC(=O)O)c1` (centres undefined) is -2.6% (inactive). For `O=C1CCCN1CC#CCN1CCCC1` the value was 12.7% [setting not given] (active); for `CC1=NN=C(c2ccc(N)cc2)c2cc3c(cc2C1)OCO3`, 11% (active). The figure for `NC(=O)CI` is -4.6% (inactive). Turning to `CN1C2CCC1CC(OC(c1ccccc1)c1ccccc1N)C2` (centres undefined), the inhibition was 14.6% (active). The figure for `NCCc1ccc(O)cc1` is 14.4% [setting not given] (active); for `O=C(CCCN1CCC2(CC1)C(=O)NCN2c1ccccc1)c1ccc(F)cc1` it is 7.6% [setting not given] (active). The figure for `NC(N)=NOCC[C@H](N)C(=O)O` is -0.8% [setting not given] (inactive); for `C/C(O)=C(\C#N)C(=O)Nc1cc(Br)ccc1Br` it is -6.8% (inactive). With `C#CCOC(=O)C1=CCCN(C)C1`, the inhibition is 17.9% (active).

As to `Cc1sc2ccccc2c1CC1=NCCN1`, the inhibition was 9.6% (active). Take `NC(CP(=O)(O)O)C(=O)O` (centres undefined): the inhibition is 2.2% (active). For `Cn1c(CCCC(=O)O)nc2cc(N(CCCl)CCCl)ccc21` the value was 87% (active); for `COC[C@H]1OC(=O)c2coc3c2[C@@]1(C)C1=C(C3=O)C2CCC(=O)[C@@]2(C)C[C@H]1OC(C)=O` (some centres undefined), 49.7% (active); for `Clc1ccc(N2CC3CCC(C2)N3)nn1`, 25.6% (active). For `COc1ccc2c(c1)[C@@]13CCCC[C@H]1[C@@H](C2)NCC3` the value was -2.6% [setting not given] (inactive); for `Cc1o[nH]c(=O)c1CC(N)C(=O)O` (centres undefined), 11.9% (active). The figure for `O=C(O)c1nn(Cc2ccc(Cl)cc2Cl)c2ccccc12` is -13% [setting not given] (inactive); for `CNc1ccc2oc(C[C@H]3O[C@@]4(CC[C@H]3C)O[C@H]([C@H](C)C(=O)c3ccc[nH]3)[C@H](C)C[C@H]4C)nc2c1C(=O)O` it is 30.5% [setting not given] (active); for `O=[N+]([O-])/C=C/c1ccc2c(c1)OCO2` it is 19.2% (active). Take `CCn1cnc2c(Nc3cccc(Cl)c3)nc(N[C@@H]3CCCC[C@@H]3N)nc21`: the inhibition was 10.8% (active). The figure for `Cc1c2ccncc2c(C)c2c1[nH]c1ccccc12` is 78.9% [setting not given] (active); for `CCCn1c(C)c(C(=O)c2ccc3ccccc3c2)c2ccccc21` it is -8.8% [setting not given] (inactive).

Source of the values: PubChem BioAssay AID1347420 (Sanford-Burnham Center for Chemical Genomics, 2020).
